An excerpt weighted towards active compounds, which were near 10% of everything screened.
NPR1 antag – Natriuretic polypeptide receptor (hNpr1) antagonism - Primary qHTS; Atrial natriuretic peptide receptor 1 (Homo sapiens), P16066; HEK293 hNpr1 GloSensor cGMP, ANP-stimulated luminescence; Potency, µM (top dose mostly 46.3 µM), for inactives: top-dose activity change, negative = inhibition, usual class: inhibitors; 76,000 compounds, 1.6% hits; AID 1347048, 2019; calls by dose curve; note: nearly all actives have a fitted effect of over 60% in size
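Compound pre-incubated 30 min at room temperature on GloSensor-loaded HEK293 cells stably carrying hNpr1 and the pGS-40F cGMP biosensor. Stimulation uses hNppA at 0.1 nM final; luminescence is taken at baseline and 20 min post-agonist.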
Luciferase inh – Firefly luciferase inhibition profiling of diverse chemical library using quantitative high-throughput screening; Luciferin 4-monooxygenase (Photinus pyralis), P08659; purified P. pyralis luciferase, luminescence, biochemical; Potency, µM (series often up to 115 µM), most hits filed as inhibitors; 76,000 compounds, 2.5% hits; note: nearly all actives have a fitted effect of over 65% in size
Target sequence (P08659 whole entry, looked up): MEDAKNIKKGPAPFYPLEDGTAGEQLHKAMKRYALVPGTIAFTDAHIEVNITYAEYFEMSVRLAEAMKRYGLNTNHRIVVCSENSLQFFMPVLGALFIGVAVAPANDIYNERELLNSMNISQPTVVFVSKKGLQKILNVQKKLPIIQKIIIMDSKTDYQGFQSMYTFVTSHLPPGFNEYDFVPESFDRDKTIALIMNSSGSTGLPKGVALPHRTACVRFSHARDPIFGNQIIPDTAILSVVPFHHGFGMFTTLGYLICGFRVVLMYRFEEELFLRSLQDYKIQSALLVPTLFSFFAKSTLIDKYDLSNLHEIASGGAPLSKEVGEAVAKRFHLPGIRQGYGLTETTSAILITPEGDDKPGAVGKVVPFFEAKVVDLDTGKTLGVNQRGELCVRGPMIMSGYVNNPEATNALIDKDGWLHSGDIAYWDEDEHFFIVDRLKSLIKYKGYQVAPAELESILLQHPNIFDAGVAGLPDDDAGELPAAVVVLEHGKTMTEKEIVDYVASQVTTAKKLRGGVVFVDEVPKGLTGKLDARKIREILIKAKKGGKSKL
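Cell-free enzyme assay, 10nM P. pyralis luciferase, luciferin and ATP each at 10uM. Inhibition profiled over a 6-point titration, read as luminescence.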
3T3 cytotox – Cytotoxic Profiling in NIH 3T3 Cell Line of Diverse Libraries Using Quantitative High-Throughput Screening. NIH 3T3 viability, CellTiter-Glo ATP luminescence, 48-72 h. Potency, µM (series often up to 96.7 µM), without a hit: at the highest dose activity change, negative = cytotoxicity, most hits filed as inhibitors. 94,000 compounds, 4.3% hits; note: nearly all actives have a fitted effect of over 55% in size
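Viability of NIH 3T3 cells after 48 or 72 hr compound treatment at 37 °C was assessed by CellTiter-Glo, with luminescence imaged following a 10 min room-temperature step.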
GPT2 inh – Primary qHTS assay for inhibitors of Glutamate pyruvate transaminase 2 (GPT2); 100,000 compounds, 0.25% hits; AID 1671188, 2021; Potency, µM (highest dose often 57.7 µM), inactives show at the highest dose activity change, negative = inhibition, hits mostly inhibitors; Recombinant GPT2, coupled pyruvate oxidase/HRP Amplex Red fluorescence; Alanine aminotransferase 2 (Homo sapiens), Q8TD30; note: nearly all actives have a fitted effect of over 60% in size
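Fluorescence of coupled pyruvate oxidase/HRP/Amplex Red system (50uM Amplex, 30 min, dark) reports pyruvate formed by GPT2. Enzyme reaction: 10ng/uL GPT2, 2mM L-alanine, 250uM a-KG, 30 min room temperature, pH 7.5; 50uM AOA control.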
HEK293 tox – Cytotoxic Profiling in HEK 293 Cell Line of Diverse Libraries Using Quantitative High-Throughput Screening | 94,000 compounds, 6.6% hits | Potency, µM (titrated, usually from 115 µM), for inactives: at the highest dose activity change, negative = cytotoxicity, actives largely listed as inhibitors | AID 1345083, 2018 | HEK 293 viability, ATP luminescence (CellTiter-Glo), 48-72 h; note: nearly all actives have a fitted effect of over 60% in size
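HEK 293 cells seeded at 250 cells/well were exposed to compound for 48 or 72 hr at 37 degree Celsius. Viability taken as ATP content by CellTiter-Glo luminescence.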
Numbers without * were called inactive; i = inactive; ? = inconclusive; · = no result shown; [ ] = dose if it differs, or a comment. Unless noted, calls come from the whole dose curve; as a rule, active = well fitted curve in the direction sought with a large enough effect; inconclusive = small, poorly fitted or top-dose-only effect, or another doubt; inactive = no such curve, though single readings can be large; an effect the other way counts as inactive or inconclusive. % is set by controls: 0 for no effect and ±100 for the full control effect; potency is the fitted concentration of half-maximal effect.

SMILES	NPR1 antag	Luciferase inh	3T3 cytotox	GPT2 inh	HEK293 tox
COc1ccccc1N1CCN(CCCCNC(=O)c2ccc(-c3cscn3)cc2)CC1	·	·	·	2%	·
COc1ccc(F)cc1-c1ccc(CN2CCC(NC(=O)C3CCCCC3)C2)cc1 (centres undefined)	·	·	32µM*	·	45µM*
O=C(c1ccc(C2CCCNC2)cc1)N1CCC(N2CCCCC2)CC1 (centres undefined)	7%	i	-23%	i	-9%
O=C(c1ccc(Cl)cc1)N1CC2(CCCN2Cc2ccccn2)Cc2ccccc21 (centres undefined)	·	·	?	-2%	?
CCc1cccc(NC(=O)Cn2c(-c3ccc(Cl)cc3)nc(C)c(CCO)c2=O)c1	-17%	i	-23%	?	?
CS(=O)(=O)c1ccc(CC(=O)N[C@H](c2ccccn2)C2CC(O)C2)cc1 (some centres undefined)	-18%	i	2%	?	-3%
Cc1ccc(Nc2ccnc(N3CCC(C(=O)NCC4CC4)CC3)n2)cc1	·	·	32µM*	i	?
O=C(NC1CCN(Cc2cccc(-c3cccs3)c2)CC1)c1ccc(F)cc1	·	·	?	-5%	?
COc1ccccc1C(=O)NC1CCCN(Cc2ccc(-c3cncnc3)cc2)C1 (centres undefined)	·	·	-26%	i	?
O=C(NCc1cccc(F)c1)C1CCN(c2nccc(Nc3ccccc3Cl)n2)CC1	·	·	?	i	45µM*
O=C(CN1C(=O)NC2(CCOCC2)C1=O)Nc1ccc(F)cc1	22%	i	3%	i	-1%
O=C(NCCc1ccc(Cl)cc1)c1ccc2nnc(Cc3ccc(Cl)cc3)n2c1	·	·	28µM*	i	28µM*
CC(=O)Nc1cccc(OCc2nnc(C(=O)N3CCC[C@@H]3C(c3ccccc3)c3ccccc3)n2-c2ccccc2)c1	-18%	i	?	-5%	?
Cc1nc(N2CCC(C(=O)NCc3ccc4c(c3)OCO4)CC2)cc(C(F)(F)F)n1	?	89µM*	?	3%	?
O=C(c1cccc(Cl)c1)N1C[C@@H](CO)[C@H](c2nc(C3CC3)no2)C1	-2%	i	-23%	i	?
COCCn1c(C)cc(C(=O)N2CCC3(CC2)CC(O)CCO3)c1C (centres undefined)	-9%	i	-12%	5%	3%
COc1cccc2c1OCC(CNC(=O)c1ccccc1N1CCCC1)C2 (centres undefined)	3%	i	2%	0%	89µM*
COCC(=O)N1CCCC(C(=O)NCCCc2ccccc2)CCNC(=O)CC1 (centres undefined)	-1%	i	-15%	2%	-2%
COc1ncc(-c2ccc3ncn(-c4ccc(F)cc4F)c(=O)c3n2)cn1	-2%[70.6 µM]	i	?	1%[88.5 µM]	89µM*
COC(=O)c1ccc2nc(CO[C@H]3CN(Cc4ccc5ccccc5n4)C[C@H]3F)[nH]c2c1	1%[70.6 µM]	?	?	-11%[88.5 µM]	100µM*
CCOC(=O)C1CCN(C(=O)c2cn3ccnc(-c4ccc(OC)cc4)c3n2)CC1	-21%	i	?	-1%	79µM*
Cc1cc(CN2CC(Oc3ccc4c(c3)OCO4)C2)no1	·	·	-2%[138 µM]	i	5%[172 µM]
COc1ccc(C2Cn3cnc(-c4nc(-c5ccc6c(c5)OCO6)no4)c3CO2)cc1 (centres undefined)	-11%	i	-16%	i	-11%
Cc1ccc(-c2nc(C(=O)NCc3cccc(Br)c3)no2)cc1	-4%	?	?	i	?
CN(C)C(=O)C(C)(C)Oc1nn(Cc2cccc(Cl)c2)c2ccccc12	-10%[70.6 µM]	i	?	-13%[88.5 µM]	79µM*

Screens as filed in PubChem BioAssay.
